“And” between values parts separate entries of the source, which are not always exact repeats. Equal values may be shown once. The source made the active and inactive calls. How the source made its calls: active means hit-call score of the fitted dose curve at least 0.9, where 1 is the maximum; inactive means score below 0.9.
read-out: Interleukin-8 (IL8), CXCL8 (gene 3576); experiment: BSK_SAg_IL8: BioMAP Diversity Plus: SAg Assay for Interleukin-8 (IL8) Biomarker Activity (AID 2283094); settings: primary human HUVEC with PBMC; actives raise or lower the signal
Experimental: BSK_SAg is a cell-based, multiplexed-readout assay that uses umbilical vein endothelium and peripheral blood mononuclear cells, a human vascular primary cell co-culture, with measurements taken at 24 hours after chemical dosing in a 96-well plate.BSK_SAg_IL8 is an assay component measured in the BSK_SAg assay. It measures IL-8 antibody related to regulation of gene expression using ELISA technology.Data from the assay component BSK_SAg_IL8 was analyzed into 1 assay endpoint. This assay endpoint, BSK_SAg_IL8, was analyzed with bidirectional fitting relative to DMSO as the negative control and baseline of activity. Using a type of binding reporter, gain or loss-of-signal activity can be used to understand changes in the signaling as they relate to the gene CXCL8. Furthermore, this assay endpoint can be referred to as a primary readout, because this assay has produced multiple assay endpoints where this one serves a signaling function. To generalize the intended target to other relatable targets, this assay endpoint is annotated to the cytokine intended target family, where the subfamily is interleukins.
The levels of cell surface (or secreted, indicated by the prefix "s") biomarker endpoints were measured by ELISA. Overt cytotoxicity to cells in confluent adherent cultures (all systems other than the BT system) was assessed by measuring total protein levels using sulforhodamine B (SRB) staining in parallel cultures at the time of biomarker measurements, indicated as SRB endpoints. For proliferation assays for adherent cell types, individual cell types are cultured at sub-confluence and relative cell numbers quantified by SRB staining at time points optimized for each system (48 h: 3C and CASM3C systems; 72 h: BT and HDF3CGF systems; 96 h: SAg system). SRB was performed by staining cells with 0.1% SRB after fixation with 10% TCA and reading wells at 560 nm.Viability and proliferation of PBMC (T cells) was quantified by Alamar Blue reduction for the SAg and BT systems. For PBMC viability (referred to as PBMC Cytotoxicity within the assay endpoint names), cells were plated (75,000/well in a 96-well plate) and then chemical samples added for 1 h before addition of activators, SEB and TSST-1 (20 ng/mL final concentration each). Cells were incubated for 90 h. Then, Alamar Blue (20 uL/well) (Invitrogen, Cat DAL1100) was added for 6 h, and the plates were read with a fluorescence microplate reader at 546/580 nm (excitation/emission). For PBMC proliferation, cells were plated and activated as above but incubated for only 16 h prior to addition of Alamar Blue. Plates were read after 6 h.

With C=C1CC/C=C(\C)CC[C@@H]2[C@@H]1CC2(C)C as the compound, how does the AC50 read?
Its AC50 is 32.3 µM (active).

With CCC(=O)OCC=Cc1ccccc1 as the compound, how does the outcome read?
Its outcome is “inactive”.

How did the outcome turn out when c1ccc(OCCOc2ccccc2)cc1 was run?
Its outcome is “inactive”.

How did the AC50 turn out when c1ccc(Sc2ccccc2)cc1 was run?
The AC50 was 20 µM (active).

How did the AC50 turn out when C=CC(=O)OCC(CO)(COC(=O)C=C)COC(=O)C=C was run?
The AC50 was 0.219 µM (active).

Which outcome does the source give for CC(=O)CCC=C(C)CCC=C(C)C here?
Its outcome is “inactive”.

Nc1ccc(N)c([N+](=O)[O-])c1 was tested. Which outcome did it give?
The outcome was “inactive”.

O=S(=O)(O)C(F)(F)C(F)(F)OC(F)(F)C(F)(F)F was tested. Which outcome did it give?
Its outcome is “inactive”.

Which outcome does the source give for c1ccc2c(c1)-c1ccc3ccc4cccc5cc-2c1c3c45 here?
The outcome was “inactive”.

Which outcome does the source give for O=C(O)C(F)(F)C(F)(F)C(F)(F)C(F)(F)C(F)(F)C(F)(F)C(F)(F)C(F)F here?
The outcome was “inactive”.

CC1=CC(C)C(C=O)C(C)C1 (stereo not given) (tested in a mixture with another compound) was tested. Which outcome did it give?
The outcome was “inactive”.

Which outcome does the source give for CC(=O)c1ccc(C)cc1 here?
Its outcome is “inactive”.

Which AC50 does the source give for CC/C(=C(\c1ccccc1)c1ccc(OCCN(C)C)cc1)c1ccccc1 here?
The AC50 was 18.3 µM (active) and 7.16 µM (active).

Which outcome does the source give for C=C(C)C(N)=O here?
The outcome was “inactive”.

How did the outcome turn out when COC(=O)c1ccc(C(=O)OC)cc1 was run?
Its outcome is “inactive”.

OCC(F)(OC(F)(F)C(F)(OC(F)(F)C(F)(F)C(F)(F)F)C(F)(F)F)C(F)(F)F (stereo not given) was tested. Which AC50 did it give?
Its AC50 is 2.22 µM (active) and 2.66 µM (active).

How did the outcome turn out when CC(=O)OC(C)(C)C1CC=C(C)CC1 (stereo not given) was run?
The outcome was “inactive”.

With CC1(C)[C@H](C=C(Cl)Cl)[C@H]1C(=O)OCc1cccc(Oc2ccccc2)c1 as the compound, how does the outcome read?
The outcome was “inactive”.

How did the outcome turn out when NC(=O)c1c(Cl)cccc1Cl was run?
Its outcome is “inactive”.

How did the outcome turn out when O=C(O)C(F)(F)OC(F)(F)C(F)(F)OC(F)(F)C(F)(F)C(F)(F)C(F)(F)F was run?
Its outcome is “inactive”.

For O=S1(=O)CC(Cl)(Cl)C(Cl)(Cl)C1, which AC50 is on record?
The AC50 was 0.337 µM (active).

How did the outcome turn out when C=C(F)C(=O)OC(C(F)(F)F)C(F)(F)F was run?
Its outcome is “inactive”.

For C[C@]12CC[C@@H]3c4ccc(O)cc4CC[C@H]3[C@@H]1CC[C@@H]2O, which outcome is on record?
The outcome was “inactive”.

CCCCCCCC1CCCC1=O (stereo not given) was tested. Which outcome did it give?
The outcome was “inactive”.

O=C(c1ccc(OCCN2CCCCC2)cc1)c1c(-c2ccc(O)cc2)sc2cc(O)ccc12 was tested. Which AC50 did it give?
Its AC50 is 28.9 µM (active).

For C#C[C@]1(O)CC[C@H]2[C@@H]3CCc4cc(O)ccc4[C@H]3CC[C@@]21C, which outcome is on record?
The outcome was “inactive”.

With CC(C)(C)c1cccc(O)c1 as the compound, how does the outcome read?
Its outcome is “inactive”.

How did the outcome turn out when OCCN1CCOCC1 was run?
The outcome was “inactive”.

With CC=CC(=O)C1=C(C)C=CCC1(C)C as the compound, how does the AC50 read?
Its AC50 is 0.016 µM (active).

With C=C(C)C(=O)OCCC(F)(F)C(F)(F)C(F)(F)C(F)(F)C(F)(F)C(F)(F)C(F)(F)C(F)(F)F as the compound, how does the outcome read?
The outcome was “inactive”.

With CC(=O)OCC=C(C)CCC=C(C)CCC=C(C)C as the compound, how does the outcome read?
The outcome was “inactive”.

Which outcome does the source give for CC(C)CCCC(C)(C)O here?
Its outcome is “inactive”.

Which outcome does the source give for CC(C)Cc1ccc(C(C)C(=O)O)cc1 (stereo not given) here?
Its outcome is “inactive”.

With CCCO[Si](OCCC)(OCCC)OCCC as the compound, how does the outcome read?
The outcome was “inactive”.

CC(C)(CO)CO was tested. Which outcome did it give?
Its outcome is “inactive”.

With COc1ccccc1NC(=O)CC(C)=O as the compound, how does the outcome read?
The outcome was “inactive”.

Which outcome does the source give for CCCCCCCCCCCCS here?
Its outcome is “inactive”.

With CCOC(=O)CCCCCCCCC(=O)OCC as the compound, how does the outcome read?
The outcome was “inactive”.

How did the outcome turn out when CCCCCCCCCC(=O)OCC was run?
Its outcome is “inactive”.

How did the outcome turn out when CCn1cc(C(=O)O)c(=O)c2ccc(C)nc21 was run?
The outcome was “inactive”.

From PubChem BioAssay (EPA / NIEHS)
